# Screening results as filed in PubChem.
# The sample as a whole holds a higher share of hits than the screen did.
# TDP1 cell CPT: DT40-hTDP1 cell growth loss with CPT; chicken DT40 Tdp1-/-;hTDP1 cells + 20 nM CPT, ATP luminescence, 48 h; Potency, µM (titrated, usually from 46.2 µM), without a hit: at the top dose activity change, negative = growth inhibition, usual class: inhibitors; actives 12% (n = 420,000); note: potency is the fitted concentration of half-maximal effect; nearly all actives have a fitted effect of over 55% in size
#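 Cell growth measured by CellTiter-Glo luminescence after a minimum 48 h, 37 C compound exposure with 20 nM CPT in Tdp1-knockout DT40 cells stably expressing hTDP1, seeded 400/well; qHTS titration format.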
# IL-1B inflam inh: inflammasome signaling inhibition, IL-1 beta readout; THP-1 LPS/ATP IL-1B secretion, AlphaLISA, 16 h; hits give low values; activity change, % at 57.5 µM; actives 4.7% (n = 360,000); AID 743279; in the data active = activity change below about -50%; inconclusive = mostly about -30% to -49%
#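 THP-1 cells pretreated 1 hr with compounds (up to 57.5 uM final), then stimulated with LPS (250 ng/mL final) plus ATP (1.25 mM final); secreted IL-1B measured by AlphaLISA after 16 hr, decreased signal indicating inhibition.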
# DT40 TDP1 no CPT: qHTS for Inhibitors of human tyrosyl-DNA phosphodiesterase 1 (TDP1): qHTS in cells in absence of CPT | Potency, µM (series often up to 46.2 µM), without a hit: at the highest dose activity change, negative = growth inhibition, hits mostly inhibitors | AID 686978, 2013 | actives 15% (n = 420,000) | DT40 Tdp1-/- hTDP1 cells, no CPT, ATP luminescence, 48 h; note: potency is the fitted concentration of half-maximal effect; nearly all actives have a fitted effect of over 55% in size
#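 Seeded 400 DT40-hTDP1 cells/well (vehicle DMSO, no 20 nM CPT); pinned compounds; ≥48 hr at 37 °C; CellTiter-Glo luminescence as viability measure.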
# HT1080NT lethal: kills 2HG-producing HT-1080-NT fibrosarcoma cells. actives 1.6% (n = 360,000). AID 686970. Potency, µM (highest dose often 46.1 µM), inactives show top-dose activity, negative = less viability, hits mostly cytotoxic. HT-1080-NT fibrosarcoma viability, CellTiter-Glo ATP luminescence, 48 h;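 note: NT is the 2HG producing partner of a matched IDH1 knockdown line; potency is the fitted concentration of half-maximal effect; 0% = DMSO-treated cells and -100% = media-only wells without cells; nearly all actives have a fitted effect of over 55% in size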
#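 750 cells/well, RPMI + 5% FBS; 2 h settle, compound pin-transfer, 48 h at 37 degrees C. CellTiter-Glo 10 min RT, luminescence. Normalized to DMSO and media-only wells.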
# ALOX12 inh: inhibitors of human 12S-lipoxygenase ALOX12. P18054. purified 12hLO, xylenol orange hydroperoxide absorbance. Potency, µM (doses to about 108 µM), for inactives: top-dose activity change, negative = inhibition, most hits filed as inhibitors. actives 1.1% (n = 580,000). AID 1671190; note: potency is the fitted concentration of half-maximal effect
# Target sequence (P18054 whole entry, looked up): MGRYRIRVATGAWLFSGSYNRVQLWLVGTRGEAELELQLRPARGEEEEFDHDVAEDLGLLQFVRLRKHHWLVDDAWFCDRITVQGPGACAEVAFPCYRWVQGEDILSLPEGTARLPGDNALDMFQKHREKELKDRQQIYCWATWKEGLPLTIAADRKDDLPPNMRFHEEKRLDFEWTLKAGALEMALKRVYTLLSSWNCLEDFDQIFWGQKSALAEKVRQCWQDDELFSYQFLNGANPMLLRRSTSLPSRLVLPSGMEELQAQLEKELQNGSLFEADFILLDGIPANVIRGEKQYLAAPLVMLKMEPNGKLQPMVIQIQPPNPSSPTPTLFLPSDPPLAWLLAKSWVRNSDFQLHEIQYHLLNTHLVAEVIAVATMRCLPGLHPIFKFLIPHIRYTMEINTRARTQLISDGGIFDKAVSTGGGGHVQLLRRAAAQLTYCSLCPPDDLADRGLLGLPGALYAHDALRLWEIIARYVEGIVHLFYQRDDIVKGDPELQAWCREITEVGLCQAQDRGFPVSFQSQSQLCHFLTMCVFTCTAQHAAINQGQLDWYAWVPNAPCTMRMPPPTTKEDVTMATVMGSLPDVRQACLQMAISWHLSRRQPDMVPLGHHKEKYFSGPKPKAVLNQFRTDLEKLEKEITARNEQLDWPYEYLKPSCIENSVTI
#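 Purified human 12hLO (150 nM final) in 25 mM Hepes, 0.01% Triton X-100, pH 7.0 was preincubated 15 min at room temperature with compound. Then 40 uM arachidonic acid was added, 30 min. Hydroperoxide was read by Fe-XO absorbance ratio 573/405 nm.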
# HT1080 IDH1KD tx: kills HT-1080 cells with IDH1 knockdown. HT-1080 IDH1 knockdown viability, ATP luminescence, 48 h. Potency, µM (titrated, usually from 46.1 µM), inactives show at the highest dose activity, negative = toxicity, most hits filed as cytotoxic. AID 686971. actives 2% (n = 360,000);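 note: potency is the fitted concentration of half-maximal effect; 0% = DMSO wells and -100% = cell-free medium wells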
#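 In this qHTS, HT-1080 cells depleted of IDH1 are exposed for 48 h at 37 °C to compound titrations. Toxicity is scored from CellTiter-Glo luminescence, with DMSO as full viability and medium alone as none.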
# Starred values were filed as active, the others as inactive; i = inactive; ? = inconclusive; nt = no result shown; [ ] = another dose, or the depositor's remark. Unless noted, calls come from the whole dose curve; as a rule, active = well fitted curve in the direction sought with a large enough effect; inconclusive = small, poorly fitted or top-dose-only effect, or another doubt; inactive = no such curve, though single readings can be large; an effect the other way counts as inactive or inconclusive. Unless noted, % is set by controls: 0 for no effect and ±100 for the full control effect.
SMILES,TDP1 cell CPT,IL-1B inflam inh,DT40 TDP1 no CPT,HT1080NT lethal,ALOX12 inh,HT1080 IDH1KD tx
CC(=O)Nc1cccc(C(=O)OC(C)C(=O)NCc2ccc3c(c2)OCO3)c1 (stereo not drawn),-2.8%,21.9,-0.6%,1.2%,12.6%,-15.1%
CC1CCN(c2ccc(NC(=S)NC(=O)c3ccco3)cc2)CC1,-20.6%,-13.5,?,-3.9%,-14.8%,-17.2%
COc1cc(COc2ccc(C(C)=O)cc2)c(OC)cc1Br,nt,nt,nt,nt,-1.2%,nt
CCCCn1c(SCc2cccc([N+](=O)[O-])c2)nc2ccsc2c1=O,?,-20.0,23.1µM*,0.2%,2.2%,2.0%
CCC(=O)NC(=S)Nc1ccc(Cl)cn1,-8.9%,-6.0,-1.5%,18.4%,5.0%,8.5%
Cc1nn(-c2ccccc2)c(N2CCCC2)c1/C=N/O,?,0.0,?,-2.8%[9.24 µM],7.2%,5.4%
COc1ccccc1NC(=O)CN1C(=O)c2cccc3cccc1c23,?,nt,18.4µM*,nt,-20.4%,nt
CCOCCOC(=O)c1nc2ccccc2nc1Nc1ccc(Cl)cc1,nt,nt,nt,nt,10µM*,nt
c1coc(CNCc2ccsc2)c1,nt,nt,nt,nt,-29.6%,nt
Cc1ccc(-c2nn3c(C)nnc3s2)cc1NC(=O)c1ccc(-c2cccc(Cl)c2)o1,23.1µM*,104.3,18.4µM*,?,0.0%,?
Cc1cc(C)c(C#N)c(SCC(=O)Nc2ccccc2C(N)=O)n1,?,-14.6,10.3µM*,1.3%,2.9%,-8.3%
CCCC[n+]1c(-c2ccc(Cl)cc2Cl)csc1Nc1ccccc1,?,-13.5,20.6µM*,-12.0%,-19.2%,0.4%
Cc1ccc(CNC(=O)[C@H](Cc2ccccc2)NC(=O)c2ccco2)n1C,nt,nt,nt,nt,9.1%,nt
CCn1c2ccccc2c2c3ncc4cccn4c3ccc21,4.11µM*,-75.9*,6.51µM*,-4.5%,0.0%,-27.9%
Cc1ccccc1-c1nc(S(=O)(=O)c2ccccc2)c(NCCCN2CCOCC2)o1,?,-12.5,?,-1.2%,-4.6%,0.0%
COc1cccc(/C=C/C(=O)Nc2ccc3c(c2)OCCO3)c1OC,18.4µM*,-77.7*,?,-11.9%,-14.7%,-12.9%
O=C(Nc1ncc(Br)s1)C(Cc1ccccc1)n1cccc1 (stereo not drawn),?,23.5,?,25.9µM*,10.4%[57.4 µM],-26.5%
Cc1ccc(S(=O)(=O)N2C[C@H]3[C@H]4C(=O)N(Cc5ccccc5)C(=O)[C@H]4CC(=O)[C@H]3[C@@H]2c2ccccc2F)cc1,?,2.4,?,-1.5%,-26.7%,2.0%
Cc1ccc(C(=O)OC(C)C(=O)NC2CCCCC2C)cc1S(=O)(=O)N1CCCCC1 (stereo not drawn),18.4µM*,23.3,?,12.5%,i,-0.5%
Clc1ccc(-c2nc3ccncc3[nH]2)cc1,10.3µM*,4.3,?,?,-17.7%,?
CCOc1ccccc1CNC(=O)C1CCCN(c2ncnc3onc(CC)c23)C1 (stereo not drawn),nt,nt,nt,nt,4.1%,nt
Cc1ccc2nc(-c3ccncc3)c(Nc3ccccc3)n2c1,?,-9.4,?,2.4%,-10.8%,-2.1%
COCCN1C(=O)C(=O)/C(=C(/O)c2ccc(OCC(C)C)c(C)c2)C1c1cccnc1 (stereo not drawn),nt,nt,nt,nt,-22.5%,nt
C/C(CC12CC3CC(CC(C3)C1)C2)=N\NC(=O)C1CC1,nt,nt,nt,nt,51.6%,nt
CCN(CC)C(=O)NC(c1ccc(C)c(F)c1)C(Cl)(Cl)Cl (stereo not drawn),16.4µM*,-3.8,16.4µM*,-1.5%,?,-4.6%
COc1ccc(-c2c(NC(=O)c3cc(OC)c(OC)c(OC)c3)oc3ccc(Cl)cc3c2=O)cc1,nt,nt,nt,nt,-16.5%,nt
CCN(C1CCOCC1)C1CN(C(=O)c2cccn2C)C1,nt,nt,nt,nt,6.6%,nt
CC(C)CN1C(=O)CO[C@H](c2ccc(NS(=O)(=O)c3cccc(F)c3)cc2)[C@H]1CO,nt,nt,nt,nt,-22.6%,nt
Cc1ccc(C(=O)OCC(=O)c2ccc(-c3ccccc3)cc2)s1,nt,nt,nt,nt,-45.0%,nt
